# Measurements as given in PubChem BioAssay (NCI).
# This is part of a sample that, as a whole, favours compounds with a hit. Of some 83,000 tested, about 20% had one in any assay.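 In brief: 96-well plates, 48 h treatment, single concentration, percent growth endpoint.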 Values without a mark were called inactive. The source made the active and inactive calls. Rule for the calls: active = growth percent below 10; inactive = the rest.
# Tested on: MALME-3M melanoma
# Assay: NCI-60 one-dose screen, 48 h (100 = growth as untreated, 0 = no growth, -100 = all killed)
# Settings: 10 µM unless noted
row,SMILES,growth
1,CC(=O)Oc1ccc(CCN2C(=O)CSC2=S)cc1,83.2%
2,COc1cc(/C=N/n2cnc3oc(-c4ccccc4)cc3c2=N)cc(CN2CCOCC2)c1O,66.4%
3,CCOC(=O)/C=c1\sc2n(c1=O)C1C(NN=2)N(CC)C(=O)N1CC (centres undefined),49.1%
4,CN(C)c1ccc(/C=N/Nc2nc(N/N=C/c3ccc(N(C)C)cc3)nc(N3CCOCC3)n2)cc1,114%
5,COc1cc2oc(-c3cccc(NC(=O)c4cc(NC(=O)[C@H](C)NC(=O)OC(C)(C)C)ccc4C)c3)cc(=O)c2c(OC)c1OC,92.5%
6,CN1CCN(Cc2ccc(NC(=O)c3cncc(C#Cc4cnc5ccc(NC6CCOCC6)nn45)c3)cc2C(F)(F)F)CC1,-86.5% (active)
7,O=C(Nc1ccc(Cl)cc1)Nc1nc2ccc([N+](=O)[O-])cc2s1,-21.3% (active)
8,CCCCCCNC(=O)Oc1ccc(/C(=C(/C)c2ccc(OC)cc2)c2ccc(OCCN3CCCC3)cc2)cc1,-13.6% (active)
9,O=c1c2ccccc2nc(COc2ccccc2)n1/N=C/C=C/c1ccccc1,96.9%
10,CCCCCc1ccc(S(=O)(=O)N(C(C)=O)c2cccc(-c3csc(N(CCN4CCN(C)CC4)C(C)=O)n3)c2)cc1,-85.6% (active)
11,O=C(NNc1nc2cc(F)c(F)cc2n2cccc12)c1ccncn1,34.4%
12,O=C(CCCCCCN1CC(=O)N2[C@@H](c3cccc(Cl)c3)c3[nH]c4ccccc4c3C[C@H]2C1=O)NO,29.1%
13,O=C(/C=C/c1cn(-c2ccccc2)nc1-c1ccc(Cl)cc1)c1cc2ccccc2oc1=O,66%
14,COc1cc(/C=C/C(=O)c2ccc(NC(=O)COc3cccc4cccnc34)cc2)cc(OC)c1OC,70.2%
15,O=C(Nc1cccc(Cl)c1)Nc1nc2ccc([N+](=O)[O-])cc2s1,-9.22% (active)
16,O=C(NNc1nc2cc(F)cc(F)c2n2cccc12)c1ccncn1,28.3%
17,C[C@H]1[C@H](C)CC[C@]2(COC(=O)c3cccnc3)CC[C@]3(C)C(=CC[C@@H]4[C@@]5(C)CCCNC(C)(C)[C@@H]5CC[C@]43C)[C@H]12,59.9%
18,CN1CCN(c2ccc(NC(=O)Nc3ccc4c(ccn4-c4cccc(C(N)=O)n4)c3)cc2C(F)(F)F)CC1,16%
19,COc1ccc(OC)c([C@H]2c3[nH]c4ccccc4c3C[C@H]3C(=O)N(CCCCCCC(=O)NO)CC(=O)N23)c1,61.6%
20,CS(=O)c1nccc(-c2c(-c3ccc(F)c(OCc4ccccc4)c3)nc3sccn23)n1 (centres undefined),91.7%

row,SMILES,growth
1,CC(=O)NC(C)(C)C(=O)N1CCC[C@H]1C(=O)NC(C)(C)C(=O)N[C@@H](C)C(=O)NC(C)(C)C(=O)N[C@@H](C)C(=O)N[C@@H](CCC(N)=O)C(=O)NC(C)(C)C(=O)N[C@H](C(=O)NC(C)(C)C(=O)NCC(=O)N[C@@H](CC(C)C)C(=O)NC(C)(C)C(=O)N1CCC[C@H]1C(=O)N[C@H](C(=O)NC(C)(C)C(=O)NC(C)(C)C(=O)N[C@@H](CCC(N)=O)C(=O)N[C@@H](CCC(N)=O)C(=O)N[C@H](CO)Cc1ccccc1)C(C)C)C(C)C,57.1% [4.25 µM]
2,C=C(C)[C@@H]1CC[C@]2(C(=O)NCCCN(CCC#N)CCC#N)CC[C@]3(C)[C@H](CC[C@@H]4[C@@]5(C)CCC(=O)C(C)(C)[C@@H]5CC[C@]43C)[C@@H]12,102%
3,O=C(CN1C(=O)S/C(=C\c2ccccc2)C1=O)Nc1ccc(C(=O)/C=C/c2cc3ccccc3nc2Cl)cc1,91.1%
4,N#Cc1c(-c2cccs2)cc(-c2cnccn2)nc1SCC(=O)NNC(=S)Nc1ccc(F)cc1,127%
5,CN1CCN(c2nc(-c3cnc4ccccc4n3)cc3ccccc23)CC1,69%
6,Cc1cc(O)c(=O)cc2c1C[C@H]1CC(C)(C)/C=C/C[C@]3(C)Oc4cc(=O)c(O)cc(C)c4C[C@H]3C[C@H](O)[C@@]1(C)O2,-8.22% (active)
7,CC(C)=CCC[C@](C)(O)[C@H]1CC[C@]2(C)[C@@H]1CC[C@@H]1[C@@]3(C)CCC(NC(=O)c4ccccc4C(=O)O)C(C)(C)[C@@H]3CC[C@]12C (some centres undefined),31.8%
8,CN1CCN(c2ccc3c(C(N)=O)c(NC(=O)c4ccc(C(C)(C)C)cc4)sc3c2)CC1,81.6%
9,COc1ccc(-c2nc(SCC(C)C)nc(N/N=C\c3cccc([N+](=O)[O-])c3)c2C#N)cc1,48.1%
10,Cc1cc(F)cc(NS(=O)(=O)c2ccc(-c3cnc(C4CC4)o3)cc2)c1,59.2%
11,C/C(=N\NC(=O)CSc1nc2sc3c(c2c(=O)n1-c1ccccc1)CCC(C)C3)c1ccc(Cl)cc1 (centres undefined),29.1%
12,COc1ccc(NC(=O)[C@H](C)N)cc1C(=O)Nc1cccc(-c2cc(=O)c3c(OC)c(OC)c(OC)cc3o2)c1,86.5%
13,CC[C@H](C)[C@H]1NC(=O)[C@@H]([C@H](O)C(C)C)NC(=O)[C@@H](C)N(C)C(=O)[C@H](C)N(C)C(=O)[C@H](CC(C)C)NC(=O)[C@H](CC(C)C)N(C)C(=O)[C@H](C)N(C)C1=O,3.72% (active)
14,IP(CCCSc1n(Cc2ccc3ccccc3c2)c(-c2ccccc2)c(-c2ccccc2)[n+]1Cc1ccc2ccccc2c1)(c1ccccc1)(c1ccccc1)c1ccccc1,14.6%
15,N/C(=N\OC(=O)CSc1nc2ccccc2s1)c1ccc(Cl)cc1,105%
16,CC(=O)NC(C)(C)C(=O)N[C@@H](C)C(=O)NC(C)(C)C(=O)N[C@@H](C)C(=O)NC(C)(C)C(=O)N[C@@H](C)C(=O)N[C@@H](CCC(N)=O)C(=O)NC(C)(C)C(=O)N[C@H](C(=O)NC(C)(C)C(=O)NCC(=O)N[C@@H](CC(C)C)C(=O)NC(C)(C)C(=O)N1CCC[C@H]1C(=O)N[C@H](C(=O)NC(C)(C)C(=O)NC(C)(C)C(=O)N[C@@H](CCC(N)=O)C(=O)N[C@@H](CCC(N)=O)C(=O)N[C@H](CO)CC1CCCCC1)C(C)C)C(C)C,-41.4% [5 µM] (active)
17,CCOC(=O)C1=C(C)Nc2nnc(Nc3ccccc3)n2C1c1ccccc1 (centres undefined),75.3%
18,COc1cc(OC)c(S(N)(=O)=O)cc1C(=O)/C=C/c1ccccc1,68.1%
19,CCOC(=O)/C(F)=C/C1CC1C1CCCCC1 (centres undefined),97.9%
